# Source: PubChem BioAssay AID1159580 (chemical genetic matrix, 2015)
# Values joined by “and” are separate entries in the source; they are usually repeats but may differ in a detail not shown here. Equal entries are not always repeated. In all, about 5,500 compounds went through this assay and about 2,000 (36%) were called active. Inconclusive results (about 18%) are left out. Some of the results follow. Unmarked numbers belong to inactive results. No stated cut-off is given here; in the data, active means normalized growth mostly below about 0.91 (no sharp cut-off); inconclusive means no clear call, values can overlap the other calls; inactive means mostly above about 0.92.
# Experiment: chemical genetic growth profiling, strain panel (AID 1159580);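 further: tested at 20 µM; growth read once vehicle control cultures reached saturation at 30 °C; 1 = growth at the plate median or of vehicle wells; lower values mean less growth of the strain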
# Details: S. cerevisiae deletion strains, growth OD
smiles,measurement,setting,value
CCCCNc1ccc(C(=O)OCCN(C)C)cc1,normalized growth,"locus YAL013W, strain DEP1, hits give low values",1.01
same,normalized growth,"locus YAL021C, strain ccr4, hits give low values",0.978
same,normalized growth,"locus YAL026C, strain drs2, hits give low values",1.02
same,normalized growth,"locus YAL030W, strain snc1, hits give low values",0.999
same,normalized growth,"locus YAL040C, strain CLN3, hits give low values",0.929
same,normalized growth,"locus YBL061C, strain skt5, hits give low values",1.02
same,normalized growth,"locus YBR009C, strain hhf1, hits give low values",0.978
same,normalized growth,"locus YBR021W, strain FUR4, hits give low values",1.02
same,normalized growth,"locus YBR023C, strain chs3, hits give low values",1.01
same,normalized growth,"locus YBR171W, strain sec66, hits give low values",1.02
same,normalized growth,"locus YBR229C, strain ROT2, hits give low values",1.01
same,normalized growth,"locus YBR231C, strain swc5, hits give low values",1
same,normalized growth,"locus YBR279W, strain paf1, hits give low values",1.01
same,normalized growth,"locus YCL011C, strain gbp2, hits give low values",1.03
same,normalized growth,"locus YCL016C, strain dcc1, hits give low values",1.02
same,normalized growth,"locus YCL029C, strain bik1, hits give low values",1.01
same,normalized growth,"locus YCL061C, strain MRC1 (second series), hits give low values",1.01
same,normalized growth,"locus YCL069W, strain vba3, hits give low values",1.01
same,normalized growth,"locus YCR088W, strain abp1, hits give low values",1.01
same,normalized growth,"locus YDL005C, strain med2, hits give low values",1.01
same,normalized growth,"locus YDL035C, strain GPR1, hits give low values",1.01
same,normalized growth,"locus YDL040C, strain nat1, hits give low values",1.01
same,normalized growth,"locus YDL074C, strain BRE1, hits give low values",1.02
same,normalized growth,"locus YDL101C, strain DUN1, hits give low values",1.01
same,normalized growth,"locus YDL134C, strain PPH21, hits give low values",1.01
same,normalized growth,"locus YDL185W, strain tfp1, hits give low values",1.02
same,normalized growth,"locus YDL192W, strain arf1, hits give low values",1.01
same,normalized growth,"locus YDR001C, strain nth1, hits give low values",1.01
same,normalized growth,"locus YDR069C, strain doa4, hits give low values",0.991
same,normalized growth,"locus YDR101C, strain arx1, hits give low values",1.01
same,normalized growth,"locus YDR137W, strain rgp1, hits give low values",1.17 [resistant] (active)
same,normalized growth,"locus YDR150W, strain NUM1, hits give low values",1.01
same,normalized growth,"locus YDR159W, strain sac3, hits give low values",1.01
same,normalized growth,"locus YDR162C, strain NBP2, hits give low values",0.998
same,normalized growth,"locus YDR195W, strain ref2",0.952
same,normalized growth,"locus YDR297W, strain sur2, hits give low values",1.02
same,normalized growth,"locus YDR318W, strain mcm21, hits give low values",1.02
same,normalized growth,"locus YDR334W, strain swr1, hits give low values",1.04
same,normalized growth,"locus YDR335W, strain msn5, hits give low values",1.04
same,normalized growth,"locus YDR363W, strain ESC2, hits give low values",1.01
same,normalized growth,"locus YDR388W, hits give low values",1.02
same,normalized growth,"locus YDR392W, strain spt3, hits give low values",1.09
same,normalized growth,"locus YDR502C, strain sam2, hits give low values",1
same,normalized growth,"locus YEL003W, strain gim4, hits give low values",1.01
same,normalized growth,"locus YEL037C, strain rad23, hits give low values",1.02
same,normalized growth,"locus YEL061C, strain CIN8 (second series), hits give low values",1.02
same,normalized growth,"locus YEL061C, strain CIN8, hits give low values",1.01
same,normalized growth,"locus YER002W, strain NOP16, hits give low values",0.995
same,normalized growth,"locus YER015W, strain faa2, hits give low values",1.01
same,normalized growth,"locus YER016W, strain bim1, hits give low values",1.02
same,normalized growth,"locus YER110C, hits give low values",1.02
same,normalized growth,"locus YER111C, strain swi4, hits give low values",1.01
same,normalized growth,"locus YER155C, strain BEM2 (second series), hits give low values",0.95
same,normalized growth,"locus YER155C, strain BEM2, hits give low values",0.999
same,normalized growth,"locus YER167W, strain BCK2, hits give low values",1.01
same,normalized growth,"locus YFR010W, strain ubp6, hits give low values",0.991
same,normalized growth,"locus YGL078C, strain dbp3, hits give low values",1.02
same,normalized growth,"locus YGL086W, strain mad1, hits give low values",0.997
same,normalized growth,"locus YGL167C, strain pmr1, hits give low values",1.01
same,normalized growth,"locus YGL173C, strain kem1, hits give low values",1
same,normalized growth,"locus YGL227W, strain vid30, hits give low values",1.01
same,normalized growth,"locus YGL240W, strain doc1, hits give low values",1.01
same,normalized growth,"locus YGL248W, strain PDE1, hits give low values",0.998
same,normalized growth,"locus YGL253W, strain hxk2, hits give low values",1.03
same,normalized growth,"locus YGR078C, strain PAC10, hits give low values",1.01
same,normalized growth,"locus YGR135W, strain pre9, hits give low values",1
same,normalized growth,"locus YGR229C, strain SMI1, hits give low values",1.03
same,normalized growth,"locus YGR252W, strain gcn5, hits give low values",0.915
same,normalized growth,"locus YHR013C, strain ard1, hits give low values",0.993
same,normalized growth,"locus YHR027C, strain rpn1, hits give low values",1.01
same,normalized growth,"locus YHR030C, strain SLT2, hits give low values",1.01 and 0.96
same,normalized growth,"locus YHR079C, strain IRE1 (second series), hits give low values",1.02
same,normalized growth,"locus YHR079C, strain IRE1, hits give low values",0.977
same,normalized growth,"locus YHR094C, strain hxt1, hits give low values",1.02
same,normalized growth,"locus YHR129C, strain ARP1, hits give low values",1
same,normalized growth,"locus YHR142W, strain chs7, hits give low values",1.06
same,normalized growth,"locus YHR200W, strain rpn10, hits give low values",1.02
same,normalized growth,"locus YIL066C, strain RNR3, hits give low values",1.01
same,normalized growth,"locus YIL073C, strain SPO22, hits give low values",1.04
same,normalized growth,"locus YIL125W, strain kgd1, hits give low values",1.02
same,normalized growth,"locus YIR030C, strain dcg1, hits give low values",1.02
same,normalized growth,"locus YJL092W, strain hpr5, hits give low values",1.02
same,normalized growth,"locus YJL095W, strain BCK1 (second series), hits give low values",1.02
same,normalized growth,"locus YJL095W, strain BCK1, hits give low values",0.991 and 0.961
same,normalized growth,"locus YJL115W, strain asf1, hits give low values",1.03
same,normalized growth,"locus YJL129C, strain trk1, hits give low values",1.01
same,normalized growth,"locus YJL134W, strain LCB3, hits give low values",1
same,normalized growth,"locus YJL154C, strain vps35, hits give low values",1.01
same,normalized growth,"locus YJL164C, strain tpk1, hits give low values",0.996
same,normalized growth,"locus YJL166W, strain qcr8, hits give low values",1.02
same,normalized growth,"locus YJL168C, strain set2, hits give low values",1.02
same,normalized growth,"locus YJL187C, strain SWE1 (second series), hits give low values",1.01
same,normalized growth,"locus YJR043C, strain POL32, hits give low values",1.02
same,normalized growth,"locus YJR066W, strain TOR1, hits give low values",0.926
